The list shows a part of the results. Results filed as inconclusive are left out. Unmarked numbers belong to inactive results. Calls of active or inactive are those of the source. Calls come from the whole dose curve.
% is set by controls: 0 for no effect and ±100 for the full control effect; potency is the fitted concentration of half-maximal effect.

The test has as its system Hepatitis C virus NS3/4A protease. The experiment in a line: Selectivity profile for inhibitors of NSP2Pro chikungunya virus (CHIKV): NS34A-HCV Counterscreen (AID 1964106). Note: nearly all actives have a fitted effect of over 55% in size. The note with it: HCV NS3/4A protease biochemical counterscreen; series mostly up to 50.9 µM; activity change, negative = inhibition: at the top concentration. The text has this: PI: Natalia J. Martinez Ph.D.
National Center for Advancing Translational Sciences (NCATS),
National Institute of Health (NIH), Rockville, Maryland
Chikungunya virus (CHIKV) is a mosquito-borne RNA virus that has emerged as one of the most important global arboviral threats in the last decade. Although the first CHIKV vaccine has recently been FDA approved for use in healthy adults at increased risk, to date, there are no available antiviral drugs for CHIKV infection. CHIKV nsP2 protease plays a crucial role in the processing of the viral polypeptide precursor to release enzymes required for viral replication, thus making it a promising drug target for antiviral discovery. Here, we established a high-throughput pipeline to identify small molecule inhibitors of nsP2 proteolytic activity. The pipeline is composed of a suite of 1,536-well in vitro assays to support quantitative high-throughput (qHTS) screening campaigns. Specifically, we developed a fluorescence resonance energy transfer (FRET)-based assay using a fluorogenic peptide substrate encompassing an endogenous cleavage site and purified recombinant protease domain (nsP2pro). Using this assay, we interrogated ~37,000 small molecules, including those in drug repurposing libraries as well as chemically diverse and medicinal chemistry-friendly compounds. Hits were selected for follow-up validation against full-length nsP2 and an additional peptide. FRET-based 1,536-well assays for papain, hepatitis C virus NS3-4A, and human furin proteases were implemented to characterize compound selectivity. […] Novel compounds were identified to be potential nsP2 inhibitors and molecular docking analyses were performed to explain the binding mode of selected hits. In vitro antiviral activity was evaluated against a subset of compounds using a high-throughput CHIKV infection assay. To our knowledge, the pipeline presented here is unprecedented for CHIKV antiviral discovery research.
PROTOCOL TABLE (as described by Inglese J, Shamu CE and Guy RK. 2007)
SEQUENCE No. (e.g., 1, 2, 3, etc.); […] (e.g., Cells, Incubation, Reagent, etc.); VALUE; DESCRIPTION.
1; Enzyme; 2 uL; 1,536-well solid-bottom, black plate (Greiner Bio One).
2; Compounds; 20 nL; Echo 655 acoustic dispenser (Beckman Coulter).
3; Incubation; 15 min; room temperature in the dark.
4: Reagent; 2 uL; Ac-DE-[Lys(5-TAMRA)]-EE-[Abu-psi(COO)Ala]-S-[Lys(ECLIPSE-7)]-amide.
5; Detection; Fluorescence; time 0, ViewLux microplate reader (PerkinElmer) 525 nm excitation, 598/25 nm emission
6; Incubation; 15 min; room temperature
7; Detection; Fluorescence; time 15; ViewLux microplate reader (PerkinElmer), 525 nm excitation, 598/25 nm emission.
NOTES (numbers refer to sequence numbers above).
1. Two microliter of NS3-4A HCV enzyme solution (5 nM final concentration) in assay buffer (20 mM Tris-HCl pH 8.0, 150 mM NaCl, with 0.01% Tween 20) were dispensed into a 1,536-well solid-bottom black plate (Greiner Bio One) using the Kalypsys Pintool Station.
2. Twenty nanoliter of compounds, positive control Aprotinin (50 uM final concentration), or neutral control DMSO were transferred to the assay plates. Compounds in counter-screen assays were tested at 11 concentrations, 1:3 dilution points from 25 uM to 0.42 nM.
3. The assay plates were incubated in the dark for 15 min.
4. After incubation, 2 uL of 0.625 uM substrate (Ac-DE-[Lys(5-TAMRA)]-EE-[Abu-psi(COO)Ala]-S-[Lys(ECLIPSE-7)]-amide) in assay buffer (for NS3-4A assay) was added using the Kalypsys Pintool Station.
5-7. Plates were immediately read at time 0 then covered with stainless steel gasket lids and incubated for 15 min at room temperature in the dark. Fluorescence intensity in the assay plates were again read after incubation using the ViewLux imager equipped with Tamara fluorescence optics. The change in fluorescence intensity over the 15-min reaction period was normalized against DMSO and inhibitor controls as described below.
[…]
On the technique in general: Counterscreens check selectivity or assay interference.
For the compound `C=Cc1c(C)c2cc3nc(cc4[nH]c(cc5nc(cc1[nH]2)C(C)=C5CCC(=O)O)c(CCC(=O)OC)c4C)[C@@]1(C)C3=CC=C(C(=O)OC)[C@H]1C(=O)OC`, the compound was called inactive.

For `O=C(O)c1cccc(-n2[nH]c(-c3ccccc3)cc2=O)c1`, the “activity change, negative = inhibition” value is 106%. Turning to `C[C@@H]1O[C@@H](O[C@@H]2[C@@H](O)[C@H](OCCc3ccc(O)c(O)c3)O[C@H](CO[C@@H]3O[C@H](CO)[C@@H](O)[C@H](O)[C@H]3O)[C@H]2OC(=O)/C=C/c2ccc(O)c(O)c2)[C@H](O)[C@H](O)[C@H]1O`, the compound was called inactive. As to `C[C@@H]1C[C@@H](O)[C@@]23CO[C@]2(CO)C[C@@H](O)CC3[C@@]12CC(c1ccoc1)OC2=O` (stereo partly specified), the Potency was 11.3 µM (active). Turning to `CCOc1ccc(NC(=O)c2c(NC(=O)Cc3ccccc3)sc3c2CCCCC3)cc1`, the “activity change, negative = inhibition” value is 87%. Take `C=CC(=O)c1ccc2ccccc2c1`: the outcome was inactive. On the same count and under the same terms, to `Cc1c(S(=O)(=O)O)oc2c1C(=O)C(=O)c1c-2ccc2c1CCCC2(C)C` belongs “inactive”; to `N#CSc1cc(SC#N)c(N)nc1N`, “inactive”. Same read-out and setting: in the case of `CC1=C(/C=C/C(C)=C/C=C/C(C)=C/C=C/C=C(C)/C=C/C=C(C)/C=C/C2=C(C)CCCC2(C)C)C(C)(C)CCC1` it was “inactive”. Take `CCOc1ccc(NC(=O)c2c(NC(=O)Cc3ccccc3)sc3c2CCC(C)C3)cc1` (stereo unspecified): the “activity change, negative = inhibition” value was 107%. On the same count and under the same terms, to `CCOc1ccc(N(Cc2ccccc2)C(=O)c2nc(S(C)(=O)=O)ncc2Cl)cc1` belongs -14.7%. On to `COC([CH2][Hg])CNC(=O)c1ccccc1OCC(=O)O` (stereo unspecified), for which the Potency is 1.63 µM (active). Take `CO[C@]1(NC(=O)CSC(F)F)C(=O)N2C(C(=O)O)=C(CSc3nnnn3CCO)CO[C@H]21`: the “activity change, negative = inhibition” value was -9.29%. With `CCC(C)C(=O)OC1C(C)C2(O)C(C=C(CO)CC3(O)C(=O)C(C)=CC32)C2C(C)(C)C12OC(=O)C(C)C` (stereo unspecified), the “outcome” value is “inactive [at 17.2 µM]”.

Regarding `Cn1nnnc1Sc1ncnc2n[nH]c(-c3cccc(S(C)(=O)=O)c3)c12`, the Potency was 316 µM (active). On to `CC(=O)N[C@@H](C(=O)O[C@H]1CCC(C)(C)[C@@H]2CCC3=C(COC3=O)[C@@]12C)C(C)C`, for which the “outcome” value was “inactive [at 33.5 µM]”.
